From the supplement of paper PMC3616981

Compound: CC(C)c1cccc(C(C)C)c1N1C(=O)c2ccc(O)cc2C1=O
Experiment: reporter fold induction vs vehicle; higher = higher reporter activity
Summary of the method: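 Values give reporter activity as fold induction compared with vehicle, averaged across replicates where available. The multiplexed cellular reporter system carried 48 cis and 25 trans constructs, and ToxCast Phase II chemicals were run at 8 concentrations from 0.091 to 200 µM.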

Row | Target | reporter fold induction (0.091 µM) | reporter fold induction (0.274 µM) | reporter fold induction (0.823 µM) | reporter fold induction (2.469 µM) | reporter fold induction (7.407 µM) | reporter fold induction (22.22 µM) | reporter fold induction (66.67 µM) | reporter fold induction (200 µM)
1 | CAR_TRANS | 1.1 | 0.946 | 0.997 | 0.985 | 0.814 | 0.835 | 0.84 | 0.343
2 | VDRE_CIS | 1.07 | 1.09 | 0.969 | 0.979 | 1.62 | 1.76 | 2.18 | 3.25
3 | ERRa_TRANS | 1.21 | 0.853 | 1.02 | 1.39 | 1.37 | 0.823 | 0.836 | 0.339
4 | AR_TRANS | 1.06 | 0.894 | 1.13 | 1.02 | 1.02 | 1.29 | 1.01 | 1.14
5 | FoxO_CIS | 1.07 | 1.02 | 0.985 | 0.99 | 1.03 | 0.938 | 0.872 | 1.07
6 | LXRb_TRANS | 1.17 | 1.09 | 1 | 1.16 | 0.89 | 0.837 | 1.13 | 1.11
7 | PPARg_TRANS | 1.01 | 1.06 | 0.946 | 0.881 | 1.19 | 1.53 | 1.62 | 1.47
8 | RARg_TRANS | 1.16 | 0.981 | 1.09 | 1.21 | 1.54 | 1.83 | 1.82 | 0.812
9 | DR4_LXR_CIS | 1.02 | 0.906 | 1 | 1.02 | 0.88 | 0.462 | 0.424 | 0.478
10 | Ahr_CIS | 0.965 | 0.977 | 0.949 | 1.01 | 1.06 | 1 | 2.27 | 1.09
11 | HNF6_CIS | 0.992 | 0.941 | 0.978 | 0.981 | 0.982 | 0.952 | 0.932 | 0.692
12 | DR5_CIS | 0.96 | 1.09 | 1.11 | 0.929 | 1.98 | 2.11 | 1.71 | 2.04
13 | M_32_TRANS | 1.03 | 0.997 | 1.07 | 1.09 | 1.08 | 1.08 | 0.964 | 1
14 | CMV_CIS | 0.996 | 0.94 | 1 | 0.92 | 1.02 | 1.41 | 1.73 | 1.11
15 | BRE_CIS | 0.993 | 0.878 | 1.14 | 0.967 | 0.938 | 0.934 | 3.36 | 1.05
16 | M_32_CIS | 1.02 | 0.981 | 1 | 1.02 | 0.972 | 0.978 | 1.12 | 1.02
17 | AP_2_CIS | 1.04 | 1 | 1 | 1.05 | 1.01 | 0.908 | 0.965 | 0.898
18 | HSE_CIS | 0.991 | 0.939 | 1.05 | 1.05 | 0.985 | 0.942 | 1.81 | 3.95
19 | RORb_TRANS | 0.758 | 0.955 | 0.81 | 1.32 | 0.966 | 0.625 | 0.434 | 0.342
20 | PPARd_TRANS | 1.05 | 0.856 | 0.9 | 1.11 | 0.953 | 1.14 | 1.27 | 1.45
21 | Myc_CIS | 1.01 | 1.03 | 0.99 | 0.982 | 1.09 | 1.04 | 1.05 | 2.33
22 | RXRa_TRANS | 0.986 | 0.983 | 1.1 | 0.957 | 1.09 | 1.31 | 1.31 | 1.84
23 | PPRE_CIS | 1.02 | 0.905 | 1.09 | 0.944 | 1.08 | 1.21 | 2.59 | 1.68
